A selection: hits, their analogues and other compounds. The true share with any hit is near 7.5%.
Rab9 promoter act = qHTS Assay for Rab9 Promoter Activators; Huh7 Rab9 promoter-luciferase reporter, luminescence, 24 h; Potency, µM (top dose mostly 9.22 µM), actives largely listed as activators; hit rate 2.8% among 320,000; further: nearly all actives have a fitted effect of over 60% in size
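Huh7 cells stably carrying a Rab9 promoter-luciferase reporter, 1500 cells per well in OP-MEM I with 10% FBS, treated with compound 24 hours at 37C. Luciferase activity read by luminescence after 10 minutes with Amplite reagent.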
SMN2 splice up = qHTS Assay for Enhancers of SMN2 Splice Variant Expression; HEK293 SMN2-luciferase splicing reporter, luminescence, 30-36 h; Potency, µM (series often up to 46.1 µM), hits mostly activators; hit rate 2.8% among 210,000; further: nearly all actives have a fitted effect of over 55% in size
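HEK293 cells carry an SMN2 […]–luciferase reporter in which exon 7 inclusion puts luciferase in frame. Cells were plated 10-12 h before compound addition, then incubated 30-36 h at 37C. ONE-Glo luminescence was read; sodium butyrate at 4.5 mM final served as control.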
ELG1 genotox = qHTS screen for small molecules that induce genotoxicity in human embryonic kidney (HEK293T) cells expressing luciferase-tagged ELG1; HEK293T ELG1-luciferase reporter, luminescence, 16 h; hit rate 1.3% among 330,000; Potency, µM (series often up to 46 µM), usual class: activators; further: nearly all actives have a fitted effect of over 60% in size
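Luminescence read-out: rising ELG1-luciferase signal, reflecting elevated ELG1 protein under genetic stress, flags genotoxic compounds. Cells were treated for 16 hr at 37 °C before ONE-Glo detection.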
FLuc counter = qHTS profiling assay for firefly luciferase inhibitor/activator using purifed enzyme and Km concentrations of substrates (counterscreen for miR-21 project) | Luciferin 4-monooxygenase (Photinus pyralis), P08659 | purified FLuc, Km substrates, luminescence inhibition | Potency, µM (series often up to 57.5 µM), usual class: inhibitors | hit rate 6.9% among 360,000; further: nearly all actives have a fitted effect of over 55% in size
Target sequence (P08659 whole entry, looked up): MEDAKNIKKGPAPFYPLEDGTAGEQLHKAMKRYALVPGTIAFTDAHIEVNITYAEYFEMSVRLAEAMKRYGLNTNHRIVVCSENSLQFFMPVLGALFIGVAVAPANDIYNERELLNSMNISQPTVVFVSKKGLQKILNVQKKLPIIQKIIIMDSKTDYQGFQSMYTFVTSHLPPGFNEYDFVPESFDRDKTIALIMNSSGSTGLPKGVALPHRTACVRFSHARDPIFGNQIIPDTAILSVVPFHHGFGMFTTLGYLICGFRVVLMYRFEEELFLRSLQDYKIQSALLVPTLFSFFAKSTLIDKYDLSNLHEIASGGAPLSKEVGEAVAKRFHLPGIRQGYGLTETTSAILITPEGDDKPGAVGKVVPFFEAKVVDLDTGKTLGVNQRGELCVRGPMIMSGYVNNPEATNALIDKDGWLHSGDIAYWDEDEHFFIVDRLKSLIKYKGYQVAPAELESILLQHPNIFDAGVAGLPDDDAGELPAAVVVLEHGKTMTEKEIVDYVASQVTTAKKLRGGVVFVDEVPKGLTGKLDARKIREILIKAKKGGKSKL
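Biochemical qHTS of compounds, final roughly 60 µM downward over six points, against 10 nM purified firefly luciferase using Km concentrations of substrates (10 uM D-luciferin, 10 uM ATP) in Tris acetate pH 7.5 buffer; luminescence output.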
NPC1 prom act = qHTS Assay for NPC1 Promoter Activators. Huh7 NPC1 promoter luciferase reporter, 24 h. Potency, µM (highest dose often 9.22 µM), actives largely listed as activators. hit rate 2.4% among 320,000; further: nearly all actives have a fitted effect of over 60% in size
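Luciferase expression driven by the NPC1 promoter was measured in stably transfected Huh7 cells after a 24 h compound incubation, using a luciferase reagent and a luminescence read.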
KinaseGlo FLuc = Counterscreen for Luciferase (Kinase-Glo TM) Inhibition; Luciferin 4-monooxygenase (Photuris pensylvanica), Q27757; Potency, µM (highest dose often 38.3 µM), most hits filed as inhibitors; hit rate 0.28% among 200,000; Kinase-Glo luciferase, ATP luminescence, 8 min; AID 1379, 2008; further: nearly all actives have a fitted effect of over 60% in size
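Luminescence was the read-out, taken after 8-minute incubation at ambient temperature. Luciferase turned over luciferin with 10 uM ATP in imidazole pH 7.2 buffer containing KCl, MgCl2, Tween 20 and BSA.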
Numbers stand for hits; – = inactive; ? = inconclusive; · = no result shown; ! = a repeat was not active; [ ] = remark or other dose. The call rests on the fitted dose curve; in most records, active means well fitted curve in the direction sought with a large enough effect; inconclusive means small, poorly fitted or top-dose-only effect, or another doubt; inactive means no such curve, though single readings can be large; an effect the other way counts as inactive or inconclusive.

SMILES | Rab9 promoter act | SMN2 splice up | ELG1 genotox | FLuc counter | NPC1 prom act | KinaseGlo FLuc
C=CCOc1ccccc1/C=N/NC(=O)c1ccc(Cl)cc1Cl | ? | – | – | 15µM | ? | –
CCOc1cccc(NC(=O)c2sc3nc(-c4ccc(F)cc4)ccc3c2N)c1 | · | – | · | – | · | ·
CCOc1ccc(OCc2ccc(C(=O)N3CCCC(C)C3)cc2)cc1 (stereo not given) | 2µM | 10µM | ? | 13µM | 4µM | –
CC(=O)Nc1sc2c(c1C(N)=O)CCC2 | – | – | – | – | – | –
CCCc1cc(=O)[nH]c(SCC(=O)Nc2sc3c(c2C(N)=O)CCCC3)n1 | · | · | – | · | · | ·
Cc1ccccc1C(=O)Nc1nnc(S(=O)(=O)N2CCCCCC2)s1 | – | · | – | 13µM! | – | ·
CCOc1ccc(-n2c(SCC(=O)N3CCC(C)CC3)nc3c([nH]c4ccccc43)c2=O)cc1 | · | · | · | – | · | ·
O=C(N/N=C/c1cc(Br)ccc1O)c1cccc(N2CCCC2=O)c1 | – | – | ? | 16.9µM | – | –
Cc1ccc(S(=O)(=O)Nc2ccc(-c3ccc(N4CCCCCC4)nn3)cc2)c(C)c1 | · | · | · | – | · | ·
COc1ccc(C(=O)/C=C/Nc2ccc(S(=O)(=O)Nc3onc(C)c3C)cc2)cc1 | – | – | – | 7.6µM | – | –
Cc1ccc2oc(C(=O)Nc3nnc(CC(C)C)s3)cc(=O)c2c1 | · | – | · | ? | · | ·
O=C(Nc1cccnc1)c1cc(-c2cccc(Cl)c2)on1 | – | – | – | – | – | ·
CC(=O)Nc1ccccc1C(=O)C(=O)Nc1ccc(C)c(F)c1 | 1.8µM | 6.3µM | ? | ? | 3.5µM | –
Cn1c(NCc2ccc(Cl)cc2)nc2ccccc21 | 3.55µM | 11.2µM | ? | 9.53µM | 2.51µM | –
Cc1ccc(NC(c2ccc(Cl)cc2)c2nnc(-c3cccc(F)c3)o2)cc1C (stereo not given) | · | – | · | – | · | ·
O=C(Oc1ccc2ccccc2c1Cl)N1CCCCCC1 | 0.562µM | 12.6µM | ? | 1.07µM | 1.12µM | –
CCN(c1ncnc2c1cnn2-c1cccc(Cl)c1)C1CCCCC1 | · | · | · | 3.8µM | · | ·
CC(C)CNC(=S)N1CCN(c2nc(-c3ccc(Cl)cc3)cs2)CC1 | – | · | – | – | – | ·
Cc1cccc(-c2nc(CN3CCCC(C(=O)NCc4ccc(Cl)cc4)C3)c(C)o2)c1 (stereo not given) | · | – | · | ? | · | ·
O=C(N/N=C/c1ccsc1)c1ccccn1 | 4.47µM | · | ? | 15.1µM | 2.82µM | ?
Cc1ccc(-c2cc(=O)c3cc(Cl)ccc3[nH]2)cc1 | 3.98µM | · | ? | 0.536µM | ? | –
Cc1ccc(NC(=O)Cn2c(=O)n(-c3ccc(C)cc3)c(=O)c3c2cnn3C)cc1 | · | – | · | – | · | ·
CCc1ccc(CN(Cc2ccco2)c2cnc(S(C)(=O)=O)nc2C(=O)Nc2ccccc2Cl)cc1 | · | · | · | – | · | ·
Cn1nc(-c2ccc(N3CCOCC3)c(NS(=O)(=O)c3ccccc3)c2)c2ccccc2c1=O | – | ? | 13µM | – | – | –
CC(C)(C)n1ncc2c(=O)n(CC(=O)NC3CCCCC3)cnc21 | ? | – | ? | ? | ? | –
SMILES | Rab9 promoter act | SMN2 splice up | ELG1 genotox | FLuc counter | NPC1 prom act | KinaseGlo FLuc
Cn1c(NC(=O)c2ccc(F)cc2)nc2ccccc21 | 3.98µM | · | ? | 3.01µM | 3.55µM | ·
O=C(COc1ccccc1)OCC(=O)c1ccc(O)cc1O | – | · | – | ? | – | ·
Cc1csc(NC(=O)c2sccc2C)n1 | 0.89µM | · | ? | 11µM | 1.8µM | ·
C/C=C/c1ccc(OCCSc2nc(C)cc(=O)[nH]2)c(OC)c1 | – | – | ? | 13µM | – | –
Cc1nn(-c2ccccc2)c2c1C(c1ccc(F)cc1F)C(C#N)=C(N)O2 (stereo not given) | – | – | – | – | – | –
CC(C)c1ccc(NC(=O)c2n[nH]c(=O)c3ccccc23)cc1 | 1.58µM | 5.62µM | ? | – | ? | –
CCCCOc1ccc(CNC(=O)c2cnc3sc(N4CCCC4)nn3c2=O)cc1 | · | · | · | – | · | ·
O=C(CSc1ncccc1C(=O)O)c1ccc2ccccc2c1 | ? | ? | – | 9.5µM | ? | –
CC(C)(C)c1ccc(NC(=O)CCNC(=O)c2ccco2)cc1 | – | · | – | ? | – | ·
O=C(c1ccc(-c2cccc(Cl)c2)o1)N1CCN(c2ccc([N+](=O)[O-])cc2)CC1 | – | – | – | – | – | –
Cc1nn(-c2ccc(F)cc2)c(Cl)c1/C=N/NC(=O)c1cccs1 | 2µM | ? | – | ? | ? | –
Cc1occc1C(=O)NCCc1cccc(Cl)c1 | 3.98µM | ? | ? | 21.3µM | ? | –
Cc1nn2cc(-c3ncc(C(F)(F)F)cc3Cl)cnc2c1Br | 0.32µM | · | ? | 1.5µM | 0.4µM | ?
Cc1ccc2nc(Nc3ncc4c(n3)CCCC4=O)nc(C)c2c1 | – | – | – | – | – | –
CN1C/C(=C/c2cccnc2)C(=O)/C(=C/c2cccnc2)C1 | – | – | – | – | – | –
CN(C)S(=O)(=O)c1cccc(NC(=O)c2n[nH]c(=O)c3ccccc23)c1 | – | – | – | – | – | –
CCCC(=O)Nc1nnc(S(=O)(=O)N2CCCC2)s1 | – | · | – | – | – | ·
Cc1ccn2c(Nc3ccc4c(c3)OCCO4)c(-c3ccc(C)o3)nc2c1 | · | ? | · | 13.5µM | · | ·
CN(C(=O)CSc1nc2ccccc2o1)C1CCCCC1 | 2.82µM | · | ? | 7.57µM | 2.24µM | ·
O=C(Nc1ccc(NC(=O)c2cccs2)cc1)c1cccc(Br)c1 | · | – | · | – | · | ·
COc1ccc(-c2c(-c3ccc4c(c3)OCO4)noc2C)cn1 | – | · | – | 21.3µM | – | ·
COc1ccc2c(c1)CCc1c(C(=O)NC3CCCCC3)noc1-2 | 1.12µM | 7.08µM | ? | 1.35µM | 1.41µM | –
Cn1c(=O)c2c(nc(CN3CCN(c4ccccc4F)CC3)n2Cc2ccc(F)cc2)n(C)c1=O | · | – | · | – | · | ·
CCOc1ccc(NC(=S)NC(=O)/C=C/c2ccc(C)cc2)c([N+](=O)[O-])c1 | – | · | ? | ? | – | –
O=C(COC(=O)c1ccccc1F)Nc1ccc2c(c1)OCCO2 | – | · | – | 0.48µM | – | ·
SMILES | Rab9 promoter act | SMN2 splice up | ELG1 genotox | FLuc counter | NPC1 prom act | KinaseGlo FLuc
O=C(NCCc1ccccc1)c1cc2sccc2n1Cc1ccc(F)cc1 | · | – | · | – | · | ·
Cc1ccc(NC(=O)Cn2c(O)c(N=NC(=O)c3cc4ccccc4cc3O)c3ccccc32)cc1 | – | – | – | ? | – | –
NC(=O)c1ccccc1NC(=O)Nc1ccc(F)c(Cl)c1 | – | – | – | 9.5µM | – | ?
COc1ccc(NC(=S)N2CCCC(c3nc4ccc(C)cc4[nH]3)C2)c(OC)c1 (stereo not given) | – | · | – | 13µM | – | –
O=C(Nc1c(O)c2ccccc2oc1=O)c1ccccc1Cl | · | – | · | – | · | ·
CCC(=O)Nc1nc2ccc3nc(C)sc3c2s1 | 4µM | 11µM | 8.2µM | ? | ? | –

Screening data from PubChem BioAssay.
